G9a inh: G9a (human) methyltransferase inhibition; Q96KQ7; G9a H3K9 monomethylation, AlphaScreen, 2 h; Potency, µM (series often up to 102 µM), actives largely listed as inhibitors; 8.8% of 350,000 active; AID 504332; also: nearly all actives have a fitted effect of over 75% in size
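G9a (20 nM) was preincubated 15 min with compound, then reacted 2 h at room temperature with 500 nM biotin-H3K9 peptide and 20 µM SAM. Monomethyl-H3K9 detected by AlphaScreen using anti-H3K9me1 antibody.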
JMJD2A Tudor: blocks the human JMJD2A Tudor domain; 4.4% of 390,000 active; Potency, µM (highest dose often 114 µM), actives largely listed as inhibitors; AlphaScreen JMJD2A-Tudor / H3K4me3 peptide binding; also: nearly all actives have a fitted effect of over 50% in size
HP1b binding inh: blocks HP1-beta chromodomain binding to methylated histone tails | P83916 | AlphaScreen HP1-beta / biotin-H3K9me3 peptide binding | Potency, µM (series often up to 114 µM), hits mostly inhibitors | 0.56% of 390,000 active | AID 540317; also: nearly all actives have a fitted effect of over 70% in size
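HP1-beta protein (50 nM final) preincubated 30 min at room temperature with biotinylated H3(1-18)K9me3 peptide (50 nM) in PBS pH 7.4, 0.01% Tween-20, then compound added for 30 min. AlphaScreen streptavidin donor/nickel chelate acceptor beads (10 ug/mL final), 30 min dark, luminescence read.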
BAZ2B inh: inhibitors of human BAZ2B bromodomain; Q9UIF8; AlphaScreen BAZ2B-H3K14Ac peptide displacement; Potency, µM (series often up to 114 µM), hits mostly inhibitors; 4.4% of 360,000 active; also: nearly all actives have a fitted effect of over 60% in size
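BAZ2B (50 nM) with biotin-H3(5-23)K14Ac peptide (50 nM) in PBS pH 7.4, 0.01% Tween-20, preformed 30 min, then compound 30 min at room temperature; top concentration 110uM. AlphaScreen streptavidin donor/nickel chelate acceptor beads (10 ug/mL final), 20 min dark, signal read.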
GLS inhibitor: inhibitors of human glutaminase (GLS); GLS enzymatic activity, qHTS titration; Potency, µM (top dose mostly 45.5 µM), hits mostly inhibitors; AID 624170; 0.21% of 410,000 active; O94925
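hKGA in 45 mM KH2PO4 pH 8.2, 0.02% Tween-20 with pin-transferred compounds; 1 mM L-glutamine (stock) plus glutamate oxidase/HRP/Amplex Red coupling added. Fluorescence read initially and after 30 min at RT.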
Hits are given with their value; 0 = inactive; ? = inconclusive; - = not tested or not shown; [ ] = another dose, or the depositor's remark. This is a sample that favours compounds with a hit; in the whole collection about 10% have one here. Calls follow the shape of the dose curve; as a rule, active = well fitted curve in the direction sought with a large enough effect; inconclusive = small, poorly fitted or top-dose-only effect, or another doubt; inactive = no such curve, though single readings can be large; an effect the other way counts as inactive or inconclusive.

SMILES	G9a inh	JMJD2A Tudor	HP1b binding inh	BAZ2B inh	GLS inhibitor
Cc1cc(C(=O)CSc2nc(N)cc(N)n2)c(C)n1-c1cccc(F)c1	0	28µM	?	?	0
CCCCC(O)CN1CCC(c2ccccc2)CC1 (configuration not stated)	0[12.7 µM]	0	0	0	0
COc1ccc(/C=C2\SC(=S)N(C(C)C(=O)NC3C=CS(=O)(=O)C3)C2=O)cc1 (configuration not stated)	-	?	0	?	0
CCOC(=O)C1CCN(C(=O)c2oc3ccc(S(=O)(=O)N4CC(C)CC(C)C4)cc3c2C)CC1 (configuration not stated)	14µM	0	0	0	0
CCc1ccc(NC(=O)CCCn2nc(C)c3c(C)n(-c4ccccc4)nc3c2=O)cc1	0	0	0	0	0
COc1cc2[nH]c(=S)nc(NCCc3ccc(S(N)(=O)=O)cc3)c2cc1OC	13µM	0	0	0	0
Cn1c(=O)c2c([nH]c(=S)n2CCCc2ccccc2)n(C)c1=O	0[0.501 µM]	5µM	16µM	28µM	?
CCC(C)(C)C1CCC(=NNC(=S)Nc2cccnc2)CC1 (configuration not stated)	7.9µM	45µM	0	?	0
COc1ccc(CCN2CN(S(=O)(=O)c3ccc(OC)cc3)c3nc4ccccc4nc32)cc1	?	?	?	0	0
COc1ccc(C)cc1NC(=O)CSc1ccc(-c2ccco2)nn1	39.8µM	?	0	?	0
c1ccc(-c2nc3nc4ccccc4nc3n2Cc2ccco2)cc1	15.8µM	0	0	0	0
Cc1ccc(C(=O)N=c2sccn2C)cc1S(=O)(=O)N1CCOCC1	39.8µM	0	0	0	0
O=C(CN1C(=O)/C(=C2/SC(=S)N(CCS(=O)(=O)O)C2=O)c2ccccc21)Nc1cccc(Br)c1	-	45µM	50µM	-	0
CCOC(=O)c1c(NC(=S)Nc2ccccc2)sc2c1CCCCC2	?	0	0	0	0
OCCn1c(-c2ccc(F)cc2)csc1=Nc1ccccc1	20µM	?	?	25.1µM	0
CCOc1cc(CNCCN2CCOCC2)ccc1OCc1ccccc1Cl	50µM	0	0	0	0
CC(=O)NNS(=O)(=O)c1ccc(-c2cc(C(F)(F)F)n(C)n2)s1	-	0	0	0	0
CCOC(=O)Nc1cccc2c1-c1ccc([N+](=O)[O-])cc1C2=O	-	0	0	-	0
CCc1ccc(NC(=O)c2cc(-c3ccc4c(c3)OCO4)on2)cc1	0	0	0	0	0
O=S(=O)(NCC(c1ccco1)N1CCN(c2ccccc2F)CC1)c1ccccc1 (configuration not stated)	0	0	0	0	0
CS(=O)(=O)Nc1cccc(C2=NN(C(=O)c3ccco3)C(c3ccco3)C2)c1 (configuration not stated)	-	?	0	0	0
Cc1cc(C(N)=O)c2ccccc2n1	0	0	0	-	0
Cn1ccnc1C(O)c1cc(C(C)(C)C)c(O)c(C(C)(C)C)c1 (configuration not stated)	50.1µM	?	0	?	?
CC(C)C(=O)N1CCC1(C)C(=O)Nc1ccccc1OC(F)F (configuration not stated)	-	-	-	-	0
O=C(N/N=C1/CC2CCC1C2)c1cc2ccccc2cc1O (configuration not stated)	0	0	0	0	0
SMILES	G9a inh	JMJD2A Tudor	HP1b binding inh	BAZ2B inh	GLS inhibitor
Cc1cc(-n2c(=O)[nH]c(=O)n(C)c2=O)ccc1Oc1ccc(S(=O)(=O)C(F)(F)F)cc1	-	-	-	-	0
CCn1c(CC(C)C)n[nH]c1=S	-	?	0	0	0
CCOC(=O)c1cnc(-c2ccccc2O)nc1Cl	44.7µM	17.8µM	0	?	?
CC(=O)Oc1ccccc1/C=C/c1ccc2ccccc2[n+]1C	-	?	0	?	0
CN(C)c1ccc(/C=C/c2ccc3ccccc3[n+]2C)cc1	7.94µM	79.4µM	?	44.7µM	0
COc1ccc(NC(=O)CC(c2ccc(F)cc2)c2ccc(OC)cc2)cc1 (configuration not stated)	0	0	0	0	0
